Read-out in test [1]: NAD(P)H dehydrogenase [quinone] 1 (NQO1), NQO1 (gene 1728)
Put plainly: LTEA_HepaRG_NQO1: Life Technologies and Expression Analysis (LTEA) Assay for NAD(P)H dehydrogenase [quinone] 1 (NQO1) using HepaRG (AID 2283526). The conditions noted are these: mRNA level, 48 h; actives raise or lower the signal. Summed up: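 Human HepaRG hepatic cells received chemicals for 48 h in serum-free induction medium with 0.5% DMSO, up to 100 uM. Expression was assessed by TaqMan qRT-PCR against housekeeping controls and fitted bidirectionally against DMSO.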

Read-out in test [2]: Nuclear factor erythroid 2-related factor 2 (Homo sapiens) (UniProt Q16236)
In words: LTEA_HepaRG_NFE2L2: Life Technologies and Expression Analysis (LTEA) Assay for Nuclear factor erythroid 2-related factor 2 (NFE2L2) Transcription Factor using HepaRG (AID 2283527). The conditions noted are these: mRNA level, 48 h; actives raise or lower the signal. The gist of the method:
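Differentiated human HepaRG cells in serum-free induction medium were exposed for 48 h to eight concentrations (top 100 uM, half-log dilutions, 0.5% DMSO), in duplicate. NFE2L2 mRNA was quantified by TaqMan qRT-PCR, normalized to ACTB, GAPDH and POLR2A, with bidirectional fitting versus DMSO.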

Read-out in test [3]: succinate dehydrogenase complex iron sulfur subunit B (SDHB), SDHB (gene 6390)
Put plainly: LTEA_HepaRG_SDHB: Life Technologies and Expression Analysis (LTEA) Assay for succinate dehydrogenase complex iron sulfur subunit B (SDHB) using HepaRG (AID 2283528). The conditions noted are these: mRNA level, 48 h; actives raise or lower the signal. Summed up: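 SDHB transcript level read by TaqMan qRT-PCR, housekeeping-normalised (ACTB, GAPDH, POLR2A), after 48 h chemical treatment of plated HepaRG cells; eight concentrations top 100 uM, half-log steps, 0.5% DMSO, duplicates; fitted both directions against DMSO.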

Read-out in test [4]: Signal transducer and activator of transcription 3 (Homo sapiens) (UniProt P40763)
Put plainly: LTEA_HepaRG_STAT3: Life Technologies and Expression Analysis (LTEA) Assay for Signal transducer and activator of transcription (STAT3) using HepaRG (AID 2283529). The conditions noted are these: mRNA level, 48 h; actives raise or lower the signal. The gist of the method:
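Differentiated human HepaRG cells in serum-free induction medium were exposed in duplicate for 48 h to eight half-log concentrations up to 100 uM in 0.5% DMSO. STAT3 mRNA was quantified by TaqMan qRT-PCR, normalized to ACTB, GAPDH and POLR2A, and fitted bidirectionally against DMSO.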

Read-out in test [5]: solute carrier (SLCO1B1), SLCO1B1 (gene 10599)
In words: LTEA_HepaRG_SLCO1B1: Life Technologies and Expression Analysis (LTEA) Assay for solute carrier (SLCO1B1) using HepaRG (AID 2283530). The following applies: mRNA level, 48 h; actives raise or lower the signal. Summed up: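 HepaRG, serum-free induction medium, 48 h dosing, 8-pt half-log from 100 uM, 0.5% DMSO vehicle, duplicates. Readout: SLCO1B1 mRNA, qRT-PCR, ACTB/GAPDH/POLR2A normalization; up or down fit vs DMSO.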

Read-out in test [6]: sulfotransferase 2A1 (SULT2A1), SULT2A1 (gene 6822)
In words: LTEA_HepaRG_SULT2A1: Life Technologies and Expression Analysis (LTEA) Assay for sulfotransferase 2A1 (SULT2A1) using HepaRG (AID 2283531). The following applies: mRNA level, 48 h; actives raise or lower the signal. Summed up:
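Transcript levels of SULT2A1, quantified by qRT-PCR and normalized to three housekeeping genes, serve as the readout. Human HepaRG cultures receive test chemicals for 48 h at up to 100 uM in half-log steps, with 0.5% DMSO vehicle.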

Read-out in test [7]: Transforming Growth Factor (TGFA), TGFA (gene 7039)
In words: LTEA_HepaRG_TGFA: Life Technologies and Expression Analysis (LTEA) Assay for Transforming Growth Factor (TGFA) using HepaRG (AID 2283532). The following applies: mRNA level, 48 h; actives raise or lower the signal. The gist of the method: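 Differentiated human HepaRG cells, plated 48 h then switched to serum-free induction medium, were exposed in duplicate for 48 h to 8-point half-log series from 100 uM in 0.5% DMSO. TGFA mRNA measured by qRT-PCR, normalized to ACTB/GAPDH/POLR2A, bidirectional fit versus DMSO.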

Read-out in test [8]: Transforming Growth Factor (TGFB1), TGFB1 (gene 7040)
Put plainly: LTEA_HepaRG_TGFB1: Life Technologies and Expression Analysis (LTEA) Assay for Transforming Growth Factor (TGFB1) Transporter using HepaRG (AID 2283533). The following applies: mRNA level, 48 h; actives raise or lower the signal. Summed up:
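HepaRG, 48 h post-plating, switched to serum-free induction medium; chemicals 100 uM top, half-log, 8 pts, 0.5% DMSO, dup; 48 h exposure; RNA → Fluidigm TaqMan qRT-PCR; norm ACTB/GAPDH/POLR2A; bidirectional fit vs DMSO.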

Read-out in a further test: TIMP1, TIMP1 (gene 7076)
In words: LTEA_HepaRG_TIMP1: Life Technologies and Expression Analysis (LTEA) Assay for TIMP1 using HepaRG (AID 2283534). The conditions noted are these: mRNA level, 48 h; actives raise or lower the signal. Summed up:
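Readout is TIMP1 mRNA level measured by qRT-PCR and normalized to three housekeeping genes. Human HepaRG cells were treated for 48 h in duplicate at eight concentrations up to 100 uM (0.5% DMSO); gain or loss fitted against DMSO.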

Read-out in test [9]: Thyroid Hormone Responsive (THRSP), THRSP (gene 7069)
Put plainly: LTEA_HepaRG_THRSP: Life Technologies and Expression Analysis (LTEA) Assay for Thyroid Hormone Responsive (THRSP) using HepaRG (AID 2283536). The conditions noted are these: mRNA level, 48 h; actives raise or lower the signal. Summed up: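 Differentiated human HepaRG cells were exposed in duplicate for 48 h in serum-free induction medium to eight concentrations (top 100 uM, half-log steps, 0.5% DMSO). Expression was quantified by TaqMan qRT-PCR, normalized to ACTB, GAPDH and POLR2A, with bidirectional fitting against DMSO.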

Read-out in test [10]: UDP glucuronosyltransferase (UGT1A1), UGT1A1 (gene 54658)
In words: LTEA_HepaRG_UGT1A1: Life Technologies and Expression Analysis (LTEA) Assay for UDP glucuronosyltransferase (UGT1A1) using HepaRG (AID 2283538). The following applies: mRNA level, 48 h; actives raise or lower the signal. The gist of the method:
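Human liver HepaRG cultures receive test chemical for 48 h, up to 100 uM in 0.5% DMSO, with phenobarbital induction controls. UGT1A1 mRNA is measured by qRT-PCR and normalized to ACTB, GAPDH and POLR2A.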

Read-out in test [11]: UDP glucuronosyltransferase (UGT1A6), UGT1A6 (gene 54578)
Put plainly: LTEA_HepaRG_UGT1A6: Life Technologies and Expression Analysis (LTEA) Assay for UDP glucuronosyltransferase (UGT1A6) using HepaRG (AID 2283539). The conditions noted are these: mRNA level, 48 h; actives raise or lower the signal. The gist of the method: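 HepaRG, 48 h post-plating switch to serum-free induction medium; chemical 48 h, 100 uM top, half-log x8, duplicate, 0.5% DMSO. Phenobarbital 1mM induction control. UGT1A6 mRNA by TaqMan qRT-PCR; gain/loss fit vs DMSO.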

Read-out in test [12]: X-box binding protein 1 (XBP1), XBP1 (gene 7494)
Put plainly: LTEA_HepaRG_XBP1: Life Technologies and Expression Analysis (LTEA) Assay for X-box binding protein 1 (XBP1) using HepaRG (AID 2283540). The following applies: mRNA level, 48 h; actives raise or lower the signal. The gist of the method:
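Transcript levels of XBP1, measured by qRT-PCR and normalised to three housekeeping genes, were fitted bidirectionally relative to 0.5% DMSO controls. Human HepaRG cells received eight-point half-log dilutions from 100 uM for 48 h.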

Test [13] can be described thus: LTEA_HepaRG_LDH_cytotoxicity: Cytotoxicity Assessment in the Life Technologies and Expression Analysis (LTEA) Assay (AID 2283563; active = hit-call score of the fitted dose curve at least 0.9, where 1 is the maximum;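 as to AC50: LDH activity released into spent culture medium as a marker of cell death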). The gist of the method:
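Cells were thawed and plated for 48 h. Medium was then replaced with serum-free induction medium. Chemicals (8 half-log points, maximum 100 uM, 0.5% DMSO) were added in duplicate for 48 h, after which spent medium was assayed for LDH.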

Test [14] in a line: ATG_XTT_Cytotoxicity: Cytotoxicity Assessment in the Attagene TRANS-FACTORIAL HepG2 Assay (AID 2283584; active = hit-call score of the fitted dose curve at least 0.9, where 1 is the maximum;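 as to AC50: cells exposed to compound for 24 h before reading; active means loss of viability signal versus DMSO baseline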). Summed up:
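Cells: human HepG2, transiently transfected with MRTU reporter constructs. Exposure 24 h. Readout: XTT, cell number. Baseline/neg ctrl DMSO; loss-of-signal scored.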

Read-out in test [15]: Cellular tumor antigen p53 (Homo sapiens) (UniProt P04637)
Put plainly: LTEA_HepaRG_TP53: Life Technologies and Expression Analysis (LTEA) Assay for Tumor Protein P53 (TP53) using HepaRG (AID 2283537). The following applies: mRNA level, 48 h; actives raise or lower the signal. The gist of the method:
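TP53 transcript measured by qRT-PCR, normalized to three housekeeping genes, after 48 h treatment of human HepaRG cultures with chemicals from 100 uM downward in half-log steps (0.5% DMSO vehicle, serum-free induction medium). Up- or down-regulation fitted against DMSO.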

Inconclusive results are not listed. The source made the active and inactive calls. The calls were made as follows, unless noted: active = hit-call score of the fitted dose curve at least 0.9, where 1 is the maximum; inactive = score below 0.9.

This passage reports outcome and AC50 results from PubChem BioAssay (EPA / NIEHS).

Chain of Signal transducer and activator of transcription 3 (Homo sapiens) (P40763 whole entry, looked up): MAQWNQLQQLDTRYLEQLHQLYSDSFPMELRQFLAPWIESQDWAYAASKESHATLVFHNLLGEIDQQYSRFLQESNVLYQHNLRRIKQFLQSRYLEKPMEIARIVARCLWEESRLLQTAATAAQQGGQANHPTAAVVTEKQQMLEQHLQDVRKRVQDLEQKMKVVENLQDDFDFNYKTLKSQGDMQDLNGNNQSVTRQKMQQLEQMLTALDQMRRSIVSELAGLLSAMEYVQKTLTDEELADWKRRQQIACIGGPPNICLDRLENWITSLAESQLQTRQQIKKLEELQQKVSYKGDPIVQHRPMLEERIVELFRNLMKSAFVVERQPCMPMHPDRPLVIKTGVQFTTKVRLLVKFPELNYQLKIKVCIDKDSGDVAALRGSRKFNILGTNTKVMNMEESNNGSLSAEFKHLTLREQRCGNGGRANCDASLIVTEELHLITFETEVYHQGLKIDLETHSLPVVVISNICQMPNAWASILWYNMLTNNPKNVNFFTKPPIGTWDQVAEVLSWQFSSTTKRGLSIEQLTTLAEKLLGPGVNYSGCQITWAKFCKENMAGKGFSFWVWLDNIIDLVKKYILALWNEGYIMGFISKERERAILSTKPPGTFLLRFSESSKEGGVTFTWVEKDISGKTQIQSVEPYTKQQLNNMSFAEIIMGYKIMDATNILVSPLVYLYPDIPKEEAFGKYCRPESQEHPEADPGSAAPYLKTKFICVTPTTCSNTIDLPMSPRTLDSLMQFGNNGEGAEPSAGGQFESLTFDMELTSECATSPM
Chain of Nuclear factor erythroid 2-related factor 2 (Homo sapiens) (Q16236 whole entry, looked up): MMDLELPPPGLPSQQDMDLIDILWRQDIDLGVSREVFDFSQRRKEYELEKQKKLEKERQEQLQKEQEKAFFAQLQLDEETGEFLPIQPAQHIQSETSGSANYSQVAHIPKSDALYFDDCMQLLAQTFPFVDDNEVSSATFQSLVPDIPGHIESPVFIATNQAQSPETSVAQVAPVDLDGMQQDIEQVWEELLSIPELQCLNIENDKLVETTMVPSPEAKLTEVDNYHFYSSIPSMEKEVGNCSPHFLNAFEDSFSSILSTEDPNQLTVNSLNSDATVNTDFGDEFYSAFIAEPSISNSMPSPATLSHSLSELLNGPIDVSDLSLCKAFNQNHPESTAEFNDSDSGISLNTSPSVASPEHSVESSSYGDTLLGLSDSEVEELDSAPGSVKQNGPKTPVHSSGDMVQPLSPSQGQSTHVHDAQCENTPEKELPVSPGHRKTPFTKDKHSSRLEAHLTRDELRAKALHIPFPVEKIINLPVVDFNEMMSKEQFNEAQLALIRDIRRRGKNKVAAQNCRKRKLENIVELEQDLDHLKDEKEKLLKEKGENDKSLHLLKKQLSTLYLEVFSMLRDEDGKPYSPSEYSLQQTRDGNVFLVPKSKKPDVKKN
Chain of Cellular tumor antigen p53 (Homo sapiens) (P04637 whole entry, looked up): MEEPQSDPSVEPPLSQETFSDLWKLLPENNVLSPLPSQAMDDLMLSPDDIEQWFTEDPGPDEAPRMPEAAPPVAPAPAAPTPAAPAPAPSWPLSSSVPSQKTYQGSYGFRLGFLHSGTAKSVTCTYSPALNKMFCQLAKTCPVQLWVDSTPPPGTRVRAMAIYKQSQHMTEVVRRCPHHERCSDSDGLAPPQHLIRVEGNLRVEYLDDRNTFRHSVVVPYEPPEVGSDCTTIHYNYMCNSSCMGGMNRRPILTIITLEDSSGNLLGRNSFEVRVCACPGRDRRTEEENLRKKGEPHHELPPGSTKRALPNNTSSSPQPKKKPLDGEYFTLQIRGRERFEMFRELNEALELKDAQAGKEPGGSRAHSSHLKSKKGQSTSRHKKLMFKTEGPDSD

Take `Clc1cccc(Cl)c1Cl`: the outcome in test [1], in test [2], in test [3], in [4], in test [5] and in test [6] was inactive. Further, the outcome in test [7] is “inactive”; in test [8], “inactive”; with TIMP1, TIMP1 (gene 7076), “inactive”; in test [9], “inactive”; in test [10] it was “inactive”; in test [11], “inactive”. The compound was called inactive in [12] and in [13].

Broadly, the AC50 is the midpoint of the concentration-response curve, whichever way the signal moves. `CC(c1ccccc1)(c1ccc(O)cc1)c1ccc(O)cc1`: the half-maximal activity concentration (AC50) in [14] is 40.4 µM (active).

`N#Cc1cccnc1`: the call in test [1], in [2], in test [3], in [4], in [5] and in test [6] was inactive. For the same compound, the outcome in [7] was “inactive”; in test [8], “inactive”; with TIMP1, TIMP1 (gene 7076), “inactive”; in test [9] it was “inactive”; in test [10] it was “inactive”; in test [11] it was “inactive”. For the same compound, the outcome in [12], in test [13] and in test [14] was inactive.

Regarding `CNC(=O)N(C)c1nc2ccccc2s1`, in [14], the result was inactive.

Regarding `C[C@@H]1O[C@@H](O[C@H]2C[C@@H](O)[C@]3(CO)[C@H]4[C@H](O)C[C@]5(C)[C@@H](C6=CC(=O)OC6)CC[C@]5(O)[C@@H]4CC[C@]3(O)C2)[C@H](O)[C@H](O)[C@H]1O`, the result in test [14] was inactive.

Regarding `CN(C)C(=S)S`, the compound was classed as inactive in [1], in [2], in test [3], in test [4], in [5] and in [6]. The outcome was “inactive” in test [7]; “inactive” in [8]; “inactive” with TIMP1, TIMP1 (gene 7076); “inactive” in test [9]; “inactive” in [10]; “inactive” in test [11]. The call in test [12], in [13] and in test [14] was inactive.

Consider `Nc1ccc(N)cc1`, for which the outcome in test [14] was inactive.

In the case of `Oc1cc(Cl)c(Cl)cc1Cl`, the outcome in [1], in test [2], in test [3], in [4], in [5] and in test [6] was inactive. Besides, the outcome in test [7] is “inactive”; in test [8], “inactive”; in the test with TIMP1, TIMP1 (gene 7076), “inactive”; in test [9] it was “inactive”; in [10] it was “inactive”; in test [11] it was “inactive”. Moreover, the compound was called inactive in test [12] and in [14]. Also, the concentration at half-maximal activity (AC50) in test [13] was 84.8 µM (active).

`Oc1c(Cl)cc(Cl)cc1Cl`: the outcome in [1], in [3], in [4], in test [5], in test [6] and in test [7] was inactive. The outcome was “inactive” in test [8]; “inactive” with TIMP1, TIMP1 (gene 7076); “inactive” in test [9]; “inactive” in test [10]; “inactive” in test [11]; “inactive” in test [12]. Also, in [15], the half-maximal activity concentration (AC50) was 50 µM (active).

With `CC1(C)COP(Oc2ccccc2)OC1`, the compound was classed as inactive in test [14].

Turning to `Cc1cc(C)cc(C)c1`, the compound was called inactive in test [1], in test [2], in [3], in [4], in test [5] and in test [6]. Also, the outcome in test [7] was “inactive”; in test [8], “inactive”; with TIMP1, TIMP1 (gene 7076), “inactive”; in test [9], “inactive”; in test [10], “inactive”; in [11], “inactive”. The compound was called inactive in [12], in test [13] and in [14].
